MITF primary: MITF inhibitors, primary screen, biochemical, AlphaScreen, human | 650,000 compounds, 0.91% hits | inhibition, % at 2.6 µM | AlphaScreen MITF homodimerization, bead proximity signal; in the data active = inhibition above about 50%
GPR151 ag: activators of human GPR151, primary screen, cell-based, PathHunter beta-arrestin, luminescence. G-protein coupled receptor 151 (Homo sapiens), Q8TDV0. PathHunter beta-arrestin GPR151 cells. activation, % at 11.2 µM. 650,000 compounds, 1% hits. AID 1508602, 2020; in the data active = activation above about 4.9%
FBW7 act: FBW7 E3 ligase activators, primary screen, biochemical, AlphaScreen, human. 650,000 compounds, 0.13% hits. normalized activity (activation), % at 26.1 µM. F-box/WD repeat-containing protein 7 (Homo sapiens), Q969H0. AlphaScreen FBW7–phospho-cyclin E peptide binding, activator screen. AID 1259310, 2017; in the data active = normalized activity above about 1.9%;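 also: purified mutant Fbw7 with reduced substrate affinity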
Target sequence (Q969H0 whole entry, looked up): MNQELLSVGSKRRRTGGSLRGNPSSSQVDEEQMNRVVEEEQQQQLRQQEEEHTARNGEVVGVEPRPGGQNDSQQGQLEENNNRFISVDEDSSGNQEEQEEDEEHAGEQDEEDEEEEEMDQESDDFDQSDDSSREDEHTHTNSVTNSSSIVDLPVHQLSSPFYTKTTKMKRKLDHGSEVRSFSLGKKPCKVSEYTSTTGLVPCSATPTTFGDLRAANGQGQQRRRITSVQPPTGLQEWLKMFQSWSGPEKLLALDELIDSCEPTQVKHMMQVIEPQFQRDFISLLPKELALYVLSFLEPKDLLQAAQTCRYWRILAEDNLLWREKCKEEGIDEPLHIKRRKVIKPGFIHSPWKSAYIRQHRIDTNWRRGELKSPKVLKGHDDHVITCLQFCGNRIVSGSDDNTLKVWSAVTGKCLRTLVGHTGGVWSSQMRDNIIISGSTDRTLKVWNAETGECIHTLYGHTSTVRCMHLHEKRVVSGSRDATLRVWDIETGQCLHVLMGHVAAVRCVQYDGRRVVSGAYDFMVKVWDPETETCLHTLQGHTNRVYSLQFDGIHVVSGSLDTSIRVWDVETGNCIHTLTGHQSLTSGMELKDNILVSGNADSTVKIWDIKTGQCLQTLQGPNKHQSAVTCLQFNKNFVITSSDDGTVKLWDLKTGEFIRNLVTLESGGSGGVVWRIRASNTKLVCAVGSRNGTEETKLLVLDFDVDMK
TEAD-YAP inh: TEAD-YAP interaction inhibition, primary screen, TEAD-YAP interaction inhibitor project, luminescence, HEK-TIYL cells. TEAD-Gal4/YAP UAS-luciferase luminescence. inhibition, % at 9.12 µM. 640,000 compounds, 1.4% hits. AID 1259422, 2018; in the data active = inhibition above about 32%
MITF inh conf: MITF inhibitors, retest of hits, confirmation, biochemical, AlphaScreen, triplicate. AID 1259372, 2018. shares compounds with MITF primary. 4,700 compounds, 16% hits. inhibition, % at 2.6 µM. AlphaScreen MITF homodimerization, biotin/His-MITF beads;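 active = inhibition above a cutoff derived from the DMSO control wells, cut at about 28% in these data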;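 also: inhibitors lower the bead chemiluminescence by keeping MITF from dimerizing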
AlphaScreen DR: AlphaScreen optical interference compounds, dose response, counter-screen, biochemical, HTS; shares compounds with MITF primary; 480 compounds, 6% hits; AlphaScreen optical interference counterscreen, cell-free; IC50, µM; call rule not given here
AlphaScreen intf2: AlphaScreen optical interference compounds, counter-screen for MITF inhibitor project, biochemical, triplicate; LysRS AlphaScreen counterscreen, signal interference; 4,700 compounds, 7.6% hits; inhibition, % at 2.6 µM; AID 1259376, 2018; shares compounds with MITF primary;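 active = inhibition above a cutoff derived from the DMSO control wells, cut at about 30% in these data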
Hits are given with their value; - = inactive; . = no result shown. Hits are enriched below; roughly 3.4% of the tested compounds scored in any of these assays.

SMILES	MITF primary	GPR151 ag	FBW7 act	TEAD-YAP inh	MITF inh conf	AlphaScreen intf2	others
OC(CNCCCn1ccnc1)COc1ccccc1 (stereo not drawn)	75.1	-	-	-	-	-
CCOC(=O)CN(C)Cc1ccccc1Br	59	-	-	-	-	-
COc1ccc(CNc2nc(SCC(=O)NCCc3ccc(S(N)(=O)=O)cc3)nc3ccccc23)cc1	-	-	-	-	.	.
COCCNCCOCCOc1c(C)cccc1C(C)(C)C	61.3	-	-	-	-	-
Clc1cc(CNC2CCN(Cc3ccccc3)CC2)cc2c1OCCO2	58	-	-	-	-	-
CCOC1(OCC)N=C(N)C2(C#N)C(c3ccc(NC(C)=O)cc3)C12C#N (stereo not drawn)	55	-	-	-	-	-
CC(C)n1cc(-c2ccc3cnc(Nc4ccc(-n5cnc(N6CCOCC6)n5)cc4)nc3c2Cl)cn1	-	-	-	-	.	.
Brc1cccc(CN2CCN(Cc3ccco3)CC2)c1	80.6	-	-	-	-	-
CC(C)[C@@H]1NC(=O)[C@H]2CN(C(=O)NC3CCCCC3)CCN2C1=O	71	-	-	-	68	-	AlphaScreen DR=-
CCCCOC(=O)c1ccc(NC(=O)CN(C)C2CCN(C)CC2)cc1	58	-	-	-	-	-
Cc1ccc(-c2n[nH]c(CNC(=O)CCC3CCCC3)n2)cc1	-	-	-	-	.	.
CC(C)[C@H]1NC(=O)[C@H]2CN(C(=O)NCc3ccccc3)CCN2C1=O	70	-	-	-	68	-	AlphaScreen DR=-
CC(C)c1ccc(/C=C/C(=O)Nc2nn[nH]n2)cc1	52	-	-	-	-	-
CS(=O)(=O)C1=NN2C(=N)/C(=C\c3ccc(Br)cc3)C(=O)N=C2S1	-	-	-	-	.	.
CC(C)NC(=O)C(=O)N/N=C/c1ccc(OCc2ccccc2Cl)cc1	55	-	-	-	-	-
COc1ccc(CCN2C(=O)C(O)=C(C(C)=O)C2c2ccc(O)cc2)cc1OC (stereo not drawn)	-	-	-	-	.	.
COc1ccc(NC(=O)CN(C)CC(=O)Nc2cccc(C(C)=O)c2)cc1	58.0	-	-	-	-	-
Nc1ccc(C(=O)OCN2C(=O)c3ccccc3C2=O)cc1	-	-	-	-	.	.
CCN(C(=O)C1COc2ccccc2O1)C12CC3CC(CC(C3)C1)C2 (stereo not drawn)	61	-	-	-	71	-	AlphaScreen DR=-
COc1ccc(C(=O)Nc2cc(Cl)ccc2O)cc1Cl	-	-	-	-	.	.
CCOC(=O)/C(Br)=N\Nc1ccc(C)cc1	83.9	-	-	-	-	-
O=C(Nc1nc2ccccc2n1Cc1ccccc1Cl)c1ccccc1	-	-	-	-	.	.
CCOc1ccc(/C=C/C(=O)Nc2ncc(Cc3ccc(C)cc3)s2)cc1	-	-	-	-	.	.
O=C1C2CCCCC2C(=O)N1c1ccc2c(c1)CCC2 (stereo not drawn)	-	-	-	-	.	.
Cc1cccc(C)c1OCCOCCNCCN	54.6	-	-	-	-	-
SMILES	MITF primary	GPR151 ag	FBW7 act	TEAD-YAP inh	MITF inh conf	AlphaScreen intf2	others
O=C(Nc1ccccc1)N[C@H]1C[C@H]2C(=O)N3CCC[C@H]3C(=O)N2C1	-	-	-	-	.	.
O=C(CN1CC(=O)N2CCCC2C1=O)NCCc1ccccc1 (stereo not drawn)	-	-	-	-	.	.
Cn1cc(CC(=O)N2CCN(c3ccc(-c4ccccn4)nn3)CC2)c2ccccc21	121.7	-	-	41.9	107.5	100.6
CCc1nc2ccccc2c(NC(=O)CNC(C)(C)CC(C)(C)C)c1C	70.0	-	-	-	-	-
Cc1cc(NC(=O)c2ccccc2)n(-c2nc3ccccc3[nH]2)n1	-	-	-	-	.	.
COc1cc(Nc2nc3ccccc3n3cnnc23)cc(OC)c1OC	-	-	-	-	.	.
COC(=O)c1ccc(/C=N/NC(=O)C2COc3ccccc3O2)cc1 (stereo not drawn)	-	-	-	-	.	.
COc1ccccc1N1CCN(C2CCN(C(=O)c3cccc4ccccc34)CC2)CC1	75.0	-	-	-	-	-
COc1cc(CN2CCN(Cc3cccnc3)CC2)cc2c1OCO2	68	-	-	-	-	-
CCc1nnc2sc(-c3ccc(NC(=O)C(C)(C)C)cc3)nn12	53.8	-	-	-	-	-
O=C(Oc1ccc2sc(=O)oc2c1)c1ccco1	-	-	-	-	.	.
Cc1cc(NCc2ccccc2F)n2ncnc2n1	51.4	-	-	-	-	-
O=C(NC1CC1)c1csc(Nc2cccnc2)n1	-	-	-	-	.	.
CCc1ccccc1NC(=O)CN(Cc1ccc(Br)cc1)S(=O)(=O)c1ccccc1	-	-	-	-	.	.
COc1ccc(C(=O)OCC(=O)NC(=O)NC2CCCC2)c(O)c1	-	-	-	-	.	.
CC(=O)N1CCC(C(=O)OCC#N)(c2ccccc2)CC1	-	-	-	-	.	.
CCOc1ccccc1OCCN1CC(C)CC(C)C1 (stereo not drawn)	77.9	-	-	-	-	-
CC(C)N(CCNC(=O)c1ccc2nc(Nc3ncccn3)sc2c1)C(C)C	-	-	-	-	.	.
Cc1cccc(Cl)c1OCCOCCNCCO	72.5	-	-	-	-	-
O=C(O)C1=NN(c2ccccn2)C(=O)CC1	77	-	-	-	-	100
Cc1cccc(Nc2c([N+](=O)[O-])cc([N+](=O)[O-])c3nonc23)c1	56	-	-	-	-	-
CC(C)c1ccc(C(C)C)c(SCCc2ccccn2)c1	53	-	-	-	-	-
COc1ccc(CN2CCN(C3CCN(Cc4ccccc4)CC3)CC2)c(OC)c1	-	-	-	-	.	.
CCN1CCN(CCOc2ccc([N+](=O)[O-])c(C)c2)CC1	65	-	-	-	-	-
COc1ccccc1OCc1cc(C(=O)O)co1	-	-	-	-	.	.
O=C1/C(=C\c2cccnc2)Oc2cc(O)ccc21	-	-	-	-	.	.
CCOc1cc(NC(=O)c2ccccn2)c(OCC)cc1NC(C)=O	60	-	-	-	52	76
Cc1cc(Cl)c(OCCN2CCNCC2)c(Br)c1	76	-	-	-	-	-
CC12CC3CC(C1)CC(C(=O)Nc1nn[nH]n1)(C3)C2	-	-	-	-	.	.
CN(C)CC(C)(C)CNCC(=O)Nc1ccc(OC(F)(F)F)cc1	55.2	-	-	-	-	-

Screening data: PubChem BioAssay, The Scripps Research Institute Molecular Screening Center
